This is part of a sample that, as a whole, favours compounds with a hit. Of some 83,000 tested, about 20% had one in any assay.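 A percent growth of 40 corresponds to 60% growth inhibition; 0 means no net growth; -100 means all cells died. Active threshold: below 10.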 The source made the active and inactive calls.

The test relates to MDA-MB-468 breast. Kind of test: NCI-60 one-dose screen, 48 h (100 = growth as untreated, 0 = no growth, -100 = all killed). To be noted: 10 µM unless noted.
Consider `COC(=O)[C@@]12OC[C@]34[C@H]([C@@H](O)[C@@H]1O)[C@@]1(C)[C@H](O)C(=O)C=C(C)[C@@H]1C[C@H]3OC(=O)C(OC(C)=O)[C@@H]24` (some centres not stated), for which the growth was -11.6% (active).
As to `O=S(=O)(NCCCNc1nccc(-c2c(-c3cccc(O)c3)nc3occn23)n1)c1ccc(Br)cc1`, the growth is 96.3% (inactive).
Take `C=C1CCC2C3(C)COC(C)(C)OC3CCC2(C)C1C/C=C1/C(=O)OCC1OC(C)=O` (configuration not stated): the growth was 7.86% (active).
For `COc1ccc(C(=O)/C=C/c2ccc(Oc3nc(NCCO)nc(N4CCOCC4)n3)c(OC)c2)cc1` the value was 63.4% (inactive).
For `Cn1c(=O)c(F)c(Nc2ccc(I)cc2F)c2c(=O)n(C[C@@H](O)CO)cnc21` the value was 77.9% (inactive); for `CC1(C)CC2(C)OC2C2(C1)N=NC(=Nc1ccccc1)O2` (configuration not stated), -15.6% (active).
For `NC(=NCCCCCCN=C(N)/N=C(\N)Nc1ccc(Cl)cc1)/N=C(\N)Nc1ccc(Cl)cc1` the value was -69% (active).
In the case of `Cc1ccc(/C=C2/C(=O)Nc3cc(Cl)c(-c4csc(N)n4)cc32)cc1`, the growth is 15.2% (inactive).
For `COc1ccc(C(O)c2cc3c(N)c(C(=O)Nc4cccc(OC)c4)sc3nc2C)cc1` (configuration not stated) the value was 5.65% (active); for `Oc1c(Cl)cc(Cl)c2ccc(Cn3cc(-c4cc(F)cc(F)c4)nn3)nc12`, 38.2% (inactive); for `CCOC(=O)c1cc(C(=O)c2ccc(OC)c(OC)c2)n2ccc(-c3ccccn3)cc12`, 74.9% (inactive).
Consider `CN1CCN(C(=O)OCc2nc3c(N4CCOCC4)nc(Cl)nc3n2C)CC1`, for which the growth is -69.4% (active).
As to `CCOC(=O)C1=C(C)NC(=O)NC1c1c(Cl)n(CCCl)c2ccccc12` (configuration not stated), the growth is 97.2% (inactive).
Next, `O=C(O)c1ccc(-n2cc(/C=N/Nc3ccccc3F)c(-c3ccc(O)cc3)n2)cc1`: 78.3% (inactive).
As for `CCCCCCCCCCCCCCCCCCNCc1ccc(Cl)cc1`, the growth is -71.9% (active).
For `Nc1nc(-c2cc3c(cc2Cl)NC(=O)/C3=C/c2ccccc2)cs1` the value was 33.7% (inactive).
Next, `COC(=O)c1c(C(=O)OC)c2n(CC(=O)Nc3cccc4cccnc34)c3ccccc3n2c1C(=O)c1ccc(C)cc1`: 98.6% (inactive); `C=CCOc1ccc(/C(Cl)=N/N=C(\Cl)c2cc(OC)c(OC)c(OC)c2)cc1`: 23.3% (inactive).
For `Cc1ccc(-c2nc(/C=C3/C(=O)N(C)c4ccc(F)cc43)c3ccccn23)cc1` the value was 101% (inactive); for `Clc1ccc2c(NCCCN3CCOCC3)c3oc4ccccc4c3nc2c1`, 35.7% (inactive); for `CNCCCNCCCN1C(=O)c2ccc3c4c(ccc(c24)C1=O)C(=O)N(CCCNCc1ccccc1OC)C3=O`, -69.5% (active).
Consider `COc1ccccc1CNCCCN1C(=O)c2ccc3c4c(ccc(c24)C1=O)C(=O)N(CCCN)C3=O`, for which the growth was -88.1% (active).
For `NC(=S)N/N=C(/CCN1CCCC1)CC(C1=C(O)C2=CCCCC2OC1=O)c1ccccc1` (configuration not stated) the value was 17.9% (inactive).
`Cc1cc2nc(C)c(C)nc2cc1C`: the growth was 112% (inactive).
For `CN(C)c1ccc(C(=S)c2ccc(N(C)C)cc2)cc1`, the growth is -12.3% (active).
For `CC(C)CC(NC(=O)CN(Cc1ccccc1)S(C)(=O)=O)C(=O)O` (configuration not stated) the value was 99.6% (inactive); for `COc1ccc(C(=O)/C=C/c2ccc(C)cc2)cc1S(N)(=O)=O`, 60.4% (inactive).

The values above are taken from PubChem BioAssay (NCI).
